Assay results from ChEMBL document CHEMBL4303097 (2020).
Over roughly 1,500 compounds, “Inhibition index” has its median near 0.17; the highest 2% begin near 1.3. Only a selection was taken, and the highest values are over-represented in it overall.

Tested on: SARS-CoV-2
Assay: Inhibition of cell viability relative to arbidol control (inhibition index > 1 indicates higher activity) measured by fluorescence (OD590nm) in Vero E6 cells infected with SARS-CoV-2 (strain BavPat1) at MOI 0.002 after 72hrs
Assay type: functional, Chlorocebus sabaeus, Vero C1008

Compound | Inhibition index
Cc1cc(C(C)(C)C)c(O)c(C)c1CC1=NCCN1.Cl [OXYMETAZOLINE HYDROCHLORIDE] | 0.08485
C#C[C@]1(O)CC[C@H]2[C@@H]3[C@H](C)CC4=C(CCC(=O)C4)[C@H]3CC[C@@]21C [TIBOLONE] | 0.3794
Nc1ccc(S(=O)(=O)[N-]c2cnc3ccccc3n2)cc1.[Na+] [SULFAQUINOXALINE SODIUM] | -0.000446
CC[N+](C)(CC)CCC[n+]1c(-c2ccccc2)c2cc(N)ccc2c2ccc(N)cc21.[I-].[I-] [PROPIDIUM] | 0.2273
CCOC(=O)c1c(N)sc2c1CCN(Cc1ccccc1)C2.Cl | 0.8505
CC[C@H](C)C(=O)O[C@H]1C[C@H](O)C=C2C=C[C@H](C)[C@H](CC[C@@H](O)C[C@@H](O)CC(=O)O)[C@H]21 [PRAVASTATIN] | 0.3233
CCOC(=O)NNc1nncc2ccccc12.Cl [TODRALAZINE HYDROCHLORIDE] | -0.005099
CCN(CC)CCCC(C)Nc1ccnc2cc(Cl)ccc12.O=P(O)(O)O.O=P(O)(O)O (stereo not given) [CHLOROQUINE PHOSPHATE] | 1.351
CCN(CC)CCCC(C)Nc1c2ccc(Cl)cc2nc2ccc(OC)cc12.Cl.Cl.O.O (stereo not given) [QUINACRINE HYDROCHLORIDE] | -0.1724
C=C[C@H]1CN2CC[C@H]1C[C@@H]2[C@@H](O)c1ccnc2ccc(OC)cc12.Cl.O | 1.411
C[C@]12CC[C@@H]3c4ccc(O)cc4CC[C@H]3[C@@H]1CC[C@@H]2O [ESTRADIOL] | 0.3797
Cl.NC1CCN(c2nc3c(cc2F)c(=O)c(C(=O)O)cn3-c2ccc(F)cc2F)C1 (stereo not given) | 0.1095
Cl.O.O.O=C1CC[C@@]2(O)[C@H]3Cc4ccc(O)c5c4[C@@]2(CCN3CC2CC2)[C@H]1O5 | 0.1496
CN[C@@H]1[C@@H](O)[C@@H](O[C@@H]2[C@@H](O)[C@H](O[C@H]3O[C@H](CN)CC[C@H]3N)[C@@H](N)C[C@H]2N)OC[C@]1(C)O.CN[C@@H]1[C@@H](O)[C@@H](O[C@@H]2[C@@H](O)[C@H](O[C@H]3O[C@H]([C@@H](C)N)CC[C@H]3N)[C@@H](N)C[C@H]2N)OC[C@]1(C)O.CN[C@@H]1[C@@H](O)[C@@H](O[C@@H]2[C@@H](O)[C@H](O[C@H]3O[C@H]([C@@H](C)NC)CC[C@H]3N)[C@@H](N)C[C@H]2N)OC[C@]1(C)O.O=S(=O)(O)O | 0.01806
Cc1cc(O)c(C(=O)N[C@@H](C(=O)N[C@@H]2C(=O)N3C(C(=O)O)=C(CSc4nnnn4C)CS[C@H]23)c2ccc(O)cc2)cn1 [CEFPIRAMIDE] | 0.7171
CCc1ccc(C(=O)C(C)CN2CCCCC2)cc1.Cl (stereo not given) | 1.254
COCC1=C(C(=O)OC(C)OC(=O)OC(C)C)N2C(=O)[C@@H](NC(=O)/C(=N\OC)c3csc(N)n3)[C@H]2SC1 (stereo not given in full) [CEFPODOXIME PROXETIL] | 0.5603
CCCCCN(CCCCC)C(=O)C(CCC(=O)[O-])NC(=O)c1ccc(Cl)c(Cl)c1.[Na+] (stereo not given) [LORGLUMIDE SODIUM] | 0.5123
CC(CCc1ccccc1)NCC(O)c1ccc(O)c(C(N)=O)c1.Cl (stereo not given) [LABETALOL HYDROCHLORIDE] | 0.3584
CC1(C)S[C@@H]2[C@H](NC(=O)[C@H](N)c3ccccc3)C(=O)N2[C@H]1C(=O)OC1OC(=O)c2ccccc21.Cl (stereo not given in full) [TALAMPICILLIN HYDROCHLORIDE] | 0.5053
CCN1CCN(C(=O)N[C@@H](C(=O)N[C@@H]2C(=O)N3C(C(=O)O)=C(CSc4nnnn4C)CS[C@H]23)c2ccc(O)cc2)C(=O)C1=O.O.O [CEFOPERAZONE DIHYDRATE] | 0.2339
CC[C@@H]([C@H](C)O)n1ncn(-c2ccc(N3CCN(c4ccc(OC[C@@H]5CO[C@@](Cn6cncn6)(c6ccc(F)cc6F)C5)cc4)CC3)cc2)c1=O.O | 0.639
CC1=C(/C=C/C(C)=C/C=C/C(C)=C/C(=O)O)C(C)(C)CCC1 [TRETINOIN] | 0.999
CCOC(=O)[C@H](CCc1ccccc1)N[C@@H](C)C(=O)N1[C@H](C(=O)O)C[C@H]2CCCC[C@@H]21 [TRANDOLAPRIL] | 0.1383
C=C[C@H]1CN2CC[C@H]1C[C@H]2[C@H](OC(=O)OCC)c1ccnc2ccc(OC)cc12 [QUININE ETHYLCARBONATE] | 0.6435
N[C@@H]1CONC1=O [CYCLOSERINE] | 1.427
CC(C(=O)O)c1ccc(N2CC=CC2)c(Cl)c1 (stereo not given) [PIRPROFEN] | 0.2333
COc1ccc(C[C@@H]2c3cc(OC)c(OC)cc3CC[N@+]2(C)CCC(=O)OCCCCCOC(=O)CC[N@@+]2(C)CCc3cc(OC)c(OC)cc3[C@H]2Cc2ccc(OC)c(OC)c2)cc1OC.O=S(=O)([O-])c1ccccc1.O=S(=O)([O-])c1ccccc1 [CISATRACURIUM BESYLATE] | 1.338

Compound | Inhibition index
CNC1(C)C2CCC(C2)C1(C)C.Cl (stereo not given) [MECAMYLAMINE HYDROCHLORIDE] | 0.674
CC(CCc1ccccc1)NC(C)C(O)c1ccc(O)cc1 (stereo not given) [NYLIDRIN] | 1.263
Cc1ccc(C(=O)C(C)CN2CCCCC2)cc1.Cl (stereo not given) [TOLPERISONE HYDROCHLORIDE] | 1.172
CO[C@@H]1[C@@H](O[C@@H]2O[C@H](C)[C@@H](O[C@H]3C[C@@](C)(O)[C@@H](O)[C@H](C)O3)[C@H](N(C)C)[C@H]2O)[C@@H](CC=O)C[C@@H](C)[C@@H](O[C@H]2CC[C@H](N(C)C)[C@@H](C)O2)/C=C/C=C/C[C@@H](C)OC(=O)C[C@H]1OC(C)=O | 1.276
O=C1CN(/N=C/c2ccc(-c3ccc([N+](=O)[O-])cc3)o2)C(=O)[N-]1.[Na+] [DANTROLENE SODIUM] | 0.3986
O=C(NC1CCN(CCCCC2(C(=O)NCC(F)(F)F)c3ccccc3-c3ccccc32)CC1)c1ccccc1-c1ccc(C(F)(F)F)cc1 [LOMITAPIDE] | -0.295
Cl.NCCc1ccc(O)c(O)c1 [DOPAMINE HYDROCHLORIDE] | 1.056
CCC(=O)[C@@]1(C)[C@H](C)C[C@H]2[C@@H]3CCC4=CC(=O)C=C[C@]4(C)[C@H]3[C@@H](O)C[C@@]21C [RIMEXOLONE] | 0.1893
CCOCCn1c(N2CCCN(C)CC2)nc2ccccc21.O=C(O)/C=C/C(=O)O.O=C(O)/C=C/C(=O)O [EMEDASTINE DIFUMARATE] | 0.1648
CCc1c(C)[nH]c2c1C(=O)C(CN1CCOCC1)CC2.Cl (stereo not given) [MOLINDONE HYDROCHLORIDE] | 0.4807
Cc1cccc(C)c1NC(=O)CC12CCCN1CCC2.Cl | 0.08672
CC(C)OC(=O)CCC/C=C\C[C@H]1[C@H](CC[C@@H](O)CCc2ccccc2)[C@@H](O)C[C@H]1O | 0.1555
C[C@H]1O[C@H](O[C@H]2[C@H](O)[C@@H](O)[C@@H](O[C@H]3[C@H](O)[C@@H](O)C(O)O[C@@H]3CO)O[C@@H]2CO)[C@H](O)[C@@H](O)[C@@H]1N[C@H]1C=C(CO)[C@@H](O)[C@H](O)[C@H]1O (stereo not given in full) [ACARBOSE] | 0.004156
Cl.Nc1nc2ccc(OC(F)(F)F)cc2s1 | 0.04491
CC1(C)S[C@@H]2[C@H](NC(=O)[C@H](NC(=O)N3CCNC3=O)c3ccccc3)C(=O)N2[C@H]1C(=O)[O-].[Na+] [AZLOCILLIN SODIUM] | 0.01854
CN(C)CCC(c1ccccc1)c1ccccn1.O=C(O)/C=C\C(=O)O (stereo not given) [PHENIRAMINE MALEATE] | 0.01395
C[C@]12CC[C@H]3C(=CCc4cc(O)ccc43)[C@@H]1CCC2=O [EQUILIN] | 1.282
CC1=C(C(=O)O)N2C(=O)[C@@H](NC(=O)[C@H](N)c3ccc(O)cc3)[C@H]2SC1 [CEFADROXIL] | 0.02715
CC[C@H]1OC(=O)[C@H](C)[C@@H](O[C@H]2C[C@@](C)(OC)[C@@H](O)[C@H](C)O2)[C@H](C)[C@@H](O[C@@H]2O[C@H](C)C[C@H](N(C)C)[C@H]2O)[C@](C)(O)C[C@@H](C)C(=O)[C@H](C)[C@@H](O)[C@]1(C)O [ERYTHROMYCIN] | 0.0005254
C=CCOc1ccccc1OCC(O)CNC(C)C.Cl (stereo not given) [OXPRENOLOL HYDROCHLORIDE] | 1.632
C[C@]12C=CC(=O)C=C1CC[C@@H]1[C@@H]2[C@@H](O)C[C@@]2(C)[C@H]1CC[C@]2(O)C(=O)CO [PREDNISOLONE] | 0.3132
Nc1cccc2c1C(=O)N(C1CCC(=O)NC1=O)C2=O (stereo not given) [POMALIDOMIDE] | -0.01474
C[C@]12C/C(=C\O)C(=O)C[C@@H]1CC[C@@H]1[C@@H]2CC[C@@]2(C)[C@H]1CC[C@]2(C)O | 1.738
Clc1ccc(CCC(Cn2ccnc2)Sc2c(Cl)cccc2Cl)cc1.O=[N+]([O-])O (stereo not given) [BUTOCONAZOLE NITRATE] | -0.1062
Cl.N[C@@H]1CCCCN(c2c(F)cc3c(=O)c(C(=O)O)cn(C4CC4)c3c2Cl)C1 [BESIFLOXACIN HYDROCHLORIDE] | 0.08463
CC/C(=C(\c1ccccc1)c1ccc(OCCN(C)C)cc1)c1ccccc1.O=C(O)CC(O)(CC(=O)O)C(=O)O [TAMOXIFEN CITRATE] | -0.1208
CC(C(=O)[O-])c1cccc(Oc2ccccc2)c1.CC(C(=O)[O-])c1cccc(Oc2ccccc2)c1.O.O.[Ca+2] (stereo not given) [FENOPROFEN CALCIUM] | 0.03953
